Screens: PubChem, National Center for Advancing Translational Sciences (NCATS)
Vif-A3G inh – Vif-A3G binding inhibition | Q9HC16 | HeLa A3G-eYFP + Vif (tagged APOBEC3G with the HIV-1 protein that degrades it), YFP fluorescence, overnight | Potency, µM (top dose mostly 46.1 µM), most hits filed as inhibitors | 0.076% of 410,000 active; further: nearly all actives have a fitted effect of over 60% in size
Target sequence (Q9HC16 whole entry, looked up): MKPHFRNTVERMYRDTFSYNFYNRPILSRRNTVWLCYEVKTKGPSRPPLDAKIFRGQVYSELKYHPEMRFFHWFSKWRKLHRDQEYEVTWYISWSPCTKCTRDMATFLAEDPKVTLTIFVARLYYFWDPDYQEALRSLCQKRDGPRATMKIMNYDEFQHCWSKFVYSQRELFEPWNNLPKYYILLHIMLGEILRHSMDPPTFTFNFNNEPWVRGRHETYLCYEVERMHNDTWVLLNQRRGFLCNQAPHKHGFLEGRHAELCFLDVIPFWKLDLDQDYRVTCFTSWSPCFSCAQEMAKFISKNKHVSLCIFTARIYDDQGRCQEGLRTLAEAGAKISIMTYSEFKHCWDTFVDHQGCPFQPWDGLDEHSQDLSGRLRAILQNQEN
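Read-out is eYFP fluorescence (Ex 488/Em 500-530) from Vif-expressing HeLa A3G-eYFP cells; more signal means A3G escaped Vif-mediated degradation. Cells plated overnight, compound pinned in, incubated overnight at 37 deg C.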
PLK1 PBD inh – inhibitors of human PLK1 polo-box domain binding; Plk1 PBD binding of FITC phosphopeptide, fluorescence polarization; Potency, µM, actives largely listed as inhibitors; 2.8% of 360,000 active; AID 720504; further: series mostly up to about 57 µM; nearly all actives have a fitted effect of over 65% in size
VDR inh – inhibitors of human vitamin D receptor; P11473; VDR-SRC2-3 peptide fluorescence polarization, 2 h; Potency, µM, actives largely listed as inhibitors; 0.93% of 400,000 active; AID 504847
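After 23 nl compound addition and a short centrifugation, plates sat for 2 hours at ambient temperature; polarization of fluorescence then indicated loss of VDR binding to peptide SRC2-3.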
TSHR antagonist – blocks TSH signaling through the human TSH receptor; P16473; TSHR-expressing cells, TSH-stimulated cAMP HTRF, 2 h; active compounds read low; activity change, negative = inhibition, % at 11.5 µM; 0.2% of 330,000 active;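 active means activity change below a set negative limit, meaning inhibition stronger than a set level, cut at about -70% in these data; inconclusive means activity change between two set negative limits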
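TSHR-expressing cells, 200/well, pre-treated with compound, then stimulated with EC80 TSH (4nM final) for 2 hours at 37 deg C. cAMP measured by competitive HTRF: anti-cAMP cryptate antibody in lysis buffer plus cAMP-d2, read after 30 minutes at room temperature.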
Vif-A3F inh – blocks the Vif interaction with APOBEC3F | HeLa A3F-eYFP + Vif (tagged APOBEC3F with the HIV-1 protein that degrades it), YFP fluorescence increase | Potency, µM (series often up to 46.1 µM) | 0.2% of 390,000 active | AID 602313; further: nearly all actives have a fitted effect of over 65% in size
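HeLa cells stably expressing A3F-eYFP plus Vif, plated and incubated overnight at 37 deg C, then exposed to compounds overnight at 37 deg C. Blocked degradation read as raised yellow fluorescence (Ex 488/Em 500-530).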
A number is an active result; - = inactive; ? = inconclusive; . = not tested or not shown. Rows were chosen to be rich in hits. Some 3.1% of all compounds tested hit in one or more screens of this group. Unless noted, the call rests on the fitted dose curve; in most records, active means well fitted curve in the direction sought with a large enough effect; inconclusive means small, poorly fitted or top-dose-only effect, or another doubt; inactive means no such curve, though single readings can be large; an effect the other way counts as inactive or inconclusive.

SMILES	Vif-A3G inh	PLK1 PBD inh	VDR inh	TSHR antagonist	Vif-A3F inh
CCOc1ccccc1/C=N/NC(=O)c1cccc(S(=O)(=O)N(CC)CC)c1	-	-	-	-	-
Cc1cc(C)c2c(=O)n(CC(=O)NCCCN3CCN(c4ccccc4F)CC3)sc2n1	-	2.1µM	16µM	-	-
Cc1nc(NC(=S)NC(=O)c2cncc(Br)c2)ccc1Br	-	21.2µM	?	-	-
CCNC(=O)C1(C)CCN1CCC(=O)c1ccc(Br)cc1 (configuration not stated)	-	?	.	.	.
COc1ccccc1C1C(C(N)=O)=C(C)Nc2nc(SCc3ccccc3F)nn21 (configuration not stated)	-	.	-	.	-
COc1ccc(-c2cc3c(nn2)-c2ccccc2C3=O)cc1	-	24µM	79µM	-	-
CN(C)CCNC(=O)COc1ccc(Cl)cc1Cl	-	-	-	-	-
COc1ccc(OC)c(S(=O)(=O)Nc2ccc(-c3ccc4nncn4n3)cc2)c1	-	27µM	-	-	-
CC1CCN(C(=O)Cn2cc(SCC(=O)Nc3ccccc3C(F)(F)F)c3ccccc32)CC1	-	.	-	.	-
CC1(C)O[C@H]2CC(=O)OC[C@@]23C1CC(=O)[C@]1(C)C3CC[C@@]2(C)[C@H](c3ccoc3)OC(=O)[C@H]3O[C@]321 (some centres not stated)	-	-	-	-	-
O=C(CCc1ccc(S(=O)(=O)NC2CCCCC2)cc1)NCc1ccc(Cl)cc1	-	-	-	-	-
C[C@@H](C1=C(CCN(C)C)Cc2ccccc21)c1ccccn1	.	.	-	.	.
COc1ccccc1N1CCN(CC2CN3C(=O)N(C)c4ccccc4C3=N2)CC1 (configuration not stated)	.	.	-	.	.
O=C(/C=C/c1ccncc1)c1cc(Cl)ccc1O	?	-	-	-	25µM
COc1ccc(S(=O)(=O)Nc2nnc(C(C)(C)C)s2)cc1	-	7.5µM	?	-	-
CC(=O)N(c1cccc(C)c1)C1SC(=O)N(c2ccccc2)C1=O (configuration not stated)	-	24µM	-	-	-
N#Cc1cccc(-c2nccc(-n3ccnc3)n2)c1	.	.	50µM	.	.
CCOC(=O)/C(=C\c1ccccc1)C(=O)CCN1CCOCC1	-	6.7µM	?	.	-
O=C(COC(=O)C(Cc1c[nH]c2ccccc12)NC(=O)c1ccc(Cl)cc1)c1ccc(Cl)cc1 (configuration not stated)	-	.	-	.	-
COc1cccc(C(=S)N2CCCC2)c1OC	-	24µM	?	-	-
CCOc1ccccc1OCCCC(=O)Nc1nc2ccccc2[nH]1	-	-	-	-	-
COc1cc(C(=S)N2CCCC2)ccc1O	-	27µM	?	-	-
C[N+]1(C)CC[C@@H](OC(=O)[C@@](O)(c2ccccc2)C2CCCC2)C1	.	.	-	.	.
CCn1ccnc1CN1CCCC(C(=O)c2ccc3cc(OC)ccc3c2)C1 (configuration not stated)	-	-	-	-	?
CC(C)[C@@H]1Cc2[nH]c(=O)[nH]c(=O)c2[C@H](c2ccc(F)cc2)O1	.	-	.	.	.
SMILES	Vif-A3G inh	PLK1 PBD inh	VDR inh	TSHR antagonist	Vif-A3F inh
CCCN(CCC)C(=O)c1cc([N+](=O)[O-])cc2c1-c1ccc([N+](=O)[O-])cc1C2=C(C#N)C#N	-	?	39.8µM	-	-
CC(=O)c1c(O)cc(O)c(C(C)=O)c1O	-	-	-	-94.3	-
O=C(O)COc1ccccc1-c1nc(-c2ccccc2)c(-c2ccccc2)[nH]1	-	33.6µM	-	-	-
Cc1nn(CCC(N)=S)c2nc(-c3cccs3)cc(C(F)(F)F)c12	-	10.6µM	?	-	-
CC(C1SC(=S)NC1=O)C1SC(=S)NC1=O (configuration not stated)	-	2.1µM	.	.	-
COc1ccc([N+](=O)[O-])cc1NC(=O)CSCc1cc(C)cc(C)c1	-	30µM	-	-	-
Cc1ccc(C(C)C)c(OCc2ccc(C(=O)N/N=C/c3ccc(O)cc3O)cc2)c1	-	-	-	-	-
COCC(=O)N1CCC2(CC1)CCN(c1ncccn1)CC2	.	.	-	.	.
O=c1[nH]c(=O)n(Cc2ccc(Oc3ccccc3)cc2)cc1Br	.	.	.	-	.
O=C(CN1C(=O)C(=O)N(Cc2ccco2)C1=O)c1c[nH]c2ccccc12	-	27µM	-	-	-
O=C(c1ccc(Cl)c(Cl)c1)N1CCC(=O)N([C@H](COCc2ccccc2)Cc2ccccc2)CC1	.	-	.	.	.
COC(=O)c1cc(-c2cccc([N+](=O)[O-])c2)c2c(=O)[nH]c(=O)n(C)c2n1	-	29.9µM	-	-	-
Cc1cc(C)c2c(c1)C1C=CCC1C(C(=O)O)N2 (configuration not stated)	-	.	?	.	.
CCCOC(=O)NCCCN(C)C	.	.	-	.	.
CCN(CC)CCNC(=O)c1cn(CC)c2ccc(S(=O)(=O)N3CCc4ccccc4C3)cc2c1=O	-	27µM	-	-	-
O=C(Nc1ccc(Br)cc1F)c1cnn2c1NC(=C1CC1)C=C2C(F)F	-	.	.	.	.
C1=Cc2ccccc2/C1=C\c1cc[cH-]c1.[Fe+2].c1cc[cH-]c1	-	.	.	.	.
O=C1[C@H](Cc2ccccc2)NC/C=C\C[C@H](c2ccco2)N1Cc1ccccc1	-	.	.	.	.
Nc1nc(N)c2c(Oc3ccc(F)cc3)cccc2n1	-	.	.	.	.
COc1cc(/C=C2\C(=N)N3N=C(N4CCOCC4)SC3=NC2=O)ccc1OC(=O)c1ccccc1	-	27µM	?	-	-
OC[C@@H](O)C(O)[C@H](O)[C@H](O)CO (some centres not stated)	.	.	-	.	.
O=C(Nc1ccc(F)cc1)Nc1nnc(Cc2ccccc2F)s1	-	17µM	71µM	-	-
NC(=O)NC(=O)COC(=O)/C=C/c1cccc(Br)c1	-	-	-	-	-
COc1cc(OC)c(OC)cc1CN1CCCC(C(=O)N2CCCC2)C1 (configuration not stated)	-	-	-	-	-
C=CCN(CC=C)C(=O)C[n+]1ccc(C(N)=O)cc1	-	-	-	-	-
CCOC(=O)Cc1csc(NC(=O)NC2(C(F)(F)F)Oc3ccccc3O2)n1	-	12µM	?	.	-
CCOC(=O)c1c(-c2ccc(-c3ccccc3)cc2)csc1NC(=O)C1C2CCC(O2)C1C(=O)O (configuration not stated)	-	10.6µM	-	-	-
COc1ccccc1NS(=O)(=O)c1cc(NC(=O)c2cccc(S(=O)(=O)N(C)C)c2)ccc1N1CCOCC1	-	-	-	-	-
O=C(NCCN1C(=O)S/C(=C\c2ccc(F)cc2)C1=O)C1CCN(S(=O)(=O)c2cccs2)CC1	-	27µM	?	-	-
